Rows were chosen to be rich in hits. Some 3.1% of all compounds tested hit in one or more screens of this group.
Tau fibril FP – tau fibrillization inhibition (FP); P10636; hit rate 0.39% among 280,000; K18 P301L tau heparin fibrillization, Alexa594 FP, 6 h; AID 1468; Potency, µM (series often up to 57.7 µM), most hits filed as inhibitors; further: nearly all actives have a fitted effect of over 55% in size
Target sequence (P10636 561-689 P618L limits assumed): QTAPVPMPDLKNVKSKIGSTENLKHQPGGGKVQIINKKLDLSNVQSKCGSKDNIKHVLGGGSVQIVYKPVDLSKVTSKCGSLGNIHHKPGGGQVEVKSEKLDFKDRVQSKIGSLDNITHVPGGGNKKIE
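Read-out: fluorescence polarization of Alexa 594-labeled tau (0.24 uM), 555 nm excitation, 632 nm emission. Mixtures held 15 uM unlabeled K18 P301L, compound and 20 uM heparin, pH 7 acetate buffer, incubated 6 hr at 37 C.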
Tau fluor cs – counter-screen for tau fibril formation inhibitors | tau K18 P301L Alexa594 fluorescence, heparin fibrillization | Potency, µM (titrated, usually from 57.7 µM) | hit rate 0.93% among 280,000 | AID 1463; further: nearly all actives have a fitted effect of over 55% in size
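Human K18 P301L tau (15 uM unlabeled plus 0.24 uM Alexa 594-labeled, final) in 100 mM sodium acetate pH 7 was mixed with compound and 20 uM heparin and incubated 6 hr at 37 C.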
TR SRC2 fluor cs – Texas Red fluorescence interference in TRb-SRC2 counter-screen | TRb/SRC2 Texas Red total fluorescence interference | Potency, µM (doses to about 106 µM) | hit rate 0.29% among 280,000; active means well fitted curve in either direction with a large enough effect; inconclusive means small, poorly fitted or top-dose-only effect
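Human TRβ ligand-binding domain (0.6 uM) and Texas Red SRC2 peptide (20 nM) in Tris buffer with 1 uM T3 and 5% DMSO were incubated with pinned compound for 5 hr at ambient temperature. Total fluorescence was computed as S + 2P (555/632 nm).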
TRb-SRC2 inh – TRbeta-SRC2 interaction inhibition; P10828; TRbeta-SRC2 peptide binding, fluorescence polarization; receptor liganded with 1 µM T3; Potency, µM (highest dose often 106 µM), most hits filed as inhibitors; AID 1469; hit rate 0.065% among 280,000; further: nearly all actives have a fitted effect of over 50% in size
Target sequence (P10828 whole entry, looked up): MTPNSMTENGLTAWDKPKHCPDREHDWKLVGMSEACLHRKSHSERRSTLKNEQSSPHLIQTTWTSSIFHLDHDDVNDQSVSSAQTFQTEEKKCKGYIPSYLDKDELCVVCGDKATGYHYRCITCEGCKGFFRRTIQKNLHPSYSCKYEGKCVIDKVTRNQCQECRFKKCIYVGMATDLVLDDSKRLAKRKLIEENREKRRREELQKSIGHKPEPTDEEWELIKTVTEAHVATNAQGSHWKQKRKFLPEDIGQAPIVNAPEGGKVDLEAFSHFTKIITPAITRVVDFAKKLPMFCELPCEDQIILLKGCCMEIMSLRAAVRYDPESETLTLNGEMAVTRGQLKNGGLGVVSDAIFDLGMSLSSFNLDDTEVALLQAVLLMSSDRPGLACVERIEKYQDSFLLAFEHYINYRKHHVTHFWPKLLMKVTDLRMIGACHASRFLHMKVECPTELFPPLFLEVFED
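Each compound concentration gave % activity, normalized to unbound and bound Texas Red SRC2 controls, from polarization read after 5 hr ambient incubation with T3-loaded human TRb LBD.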
Tau ThT inhib – blocks human tau fibril formation measured by thioflavin T; P10636; recombinant tau K18 P301L (four-repeat tau fragment), heparin-induced fibrillization, ThT fluorescence; Potency, µM (titrated, usually from 57.4 µM), most hits filed as inhibitors; hit rate 2.1% among 270,000; AID 1460; further: nearly all actives have a fitted effect of over 55% in size
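Heparin-induced fibrillization of the P301L-mutant K18 repeat-domain fragment of human tau was followed by ThT binding in quantitative high-throughput format.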
Of the large screens only hits and unclear results are named; the others gave an inactive call; [ ] = dose if it differs, or a comment. Unless noted, the call rests on the fitted dose curve; in most records, active means well fitted curve in the direction sought with a large enough effect; inconclusive means small, poorly fitted or top-dose-only effect, or another doubt; inactive means no such curve, though single readings can be large; an effect the other way counts as inactive or inconclusive.

O=C(O)c1ccc(C(=O)O)cc1	none (no result: Tau fibril FP, Tau fluor cs, Tau ThT inhib)
O=C(NCc1ccccc1Cl)c1ccc(NC(=O)N2CCSc3ncccc32)cc1	none
COc1ccc2[nH]cc(CCNC(=O)Nc3c(C)cccc3C)c2c1	none
Cn1c(=O)oc2cc(S(=O)(=O)N3CCCC(C(=O)N4CCN(c5cccc(Cl)c5)CC4)C3)ccc21 (configuration not stated)	none
Cc1ccc(N(C)C(=O)C2CCCN(c3ncnc4c3nc3n4CCCCC3)C2)cc1C (configuration not stated)	TR SRC2 fluor cs 20µM[quencher]
O=c1c2ccccc2nc(N/N=C/c2c(O)ccc3ccccc23)n1O	Tau fluor cs inconclusive, Tau ThT inhib 11.2µM
O=C(/C=C/c1ccccc1)c1ccc(O)cc1O	Tau fibril FP inconclusive, TRb-SRC2 inh inconclusive, Tau ThT inhib inconclusive
O=C(NCC(c1cccnc1)N1CCc2ccccc2C1)C(=O)Nc1ccccc1 (configuration not stated)	Tau ThT inhib 1.58µM
Cc1cc(C)cc(NC2=C(c3ccccc3)C(=O)c3ccccc32)c1	Tau fluor cs 7.9µM[quencher], Tau ThT inhib inconclusive
CCOC(=O)Cc1csc(NC(=O)c2sc3nc4ccc(C)cc4cc3c2N)n1	Tau ThT inhib 3.16µM
Cc1c(Cc2ccccc2)sc(/N=C/c2ccc3ccccc3c2)c1C(N)=O	none
Cc1cccc(OCCn2cc(/C=N/NC(=O)c3ccncc3)c3ccccc32)c1	Tau fluor cs 16µM[quencher], Tau ThT inhib inconclusive
Cc1ccc(NC(=O)c2sc3ncnc(N(C)C4CCCCC4)c3c2C)cc1	none
CCN(CC)c1ccc(/C=c2/sc3nnc(-c4ccccc4C)n3c2=O)cc1	Tau ThT inhib inconclusive
COc1ccc2c(c1)-c1c(sn(-c3ccccc3)c1=S)C(C)(C)N2	Tau fibril FP inconclusive, Tau fluor cs 14µM[quencher], Tau ThT inhib inconclusive
Cc1ccccc1NC(=O)/C(=C\c1cccs1)NC(=O)c1ccccc1	none
CC1=NN(c2ccccc2)C(=O)/C1=C/C=C/c1ccc(N(C)C)cc1	Tau fibril FP inconclusive, Tau fluor cs 2.51µM[quencher], Tau ThT inhib 2µM
CCOC(=O)C1(CCOc2ccccc2)CCN(Cc2ccc3nonc3c2)CC1	none
Oc1cc2c(cc1O)C1c3ccc(O)c(O)c3OCC1(O)C2 (configuration not stated)	Tau fibril FP 25.1µM, Tau fluor cs inconclusive, Tau ThT inhib 3.98µM
C=C(C)COc1ccc(-c2n[nH]c(C)c2-c2ccc(OC)cc2)c(O)c1	Tau fibril FP inconclusive, Tau fluor cs 25µM[quencher]
CCN1/C(=C/c2ccc3cccc(C)c3[n+]2CC)Sc2ccccc21	Tau fibril FP inconclusive, Tau ThT inhib inconclusive
CC(C)c1ccc(NC(=S)Nc2ccc3cn[nH]c3c2)cc1	Tau ThT inhib inconclusive
COc1ccc(NC(=S)N(CCc2c(C)[nH]c3ccc(C)cc23)Cc2ccco2)cc1	Tau fibril FP inconclusive, Tau fluor cs 14µM[quencher], Tau ThT inhib inconclusive
Cc1ccsc1/C=C/C1=Cc2c(sc(NC(=O)CSc3n[nH]c(N)n3)c2C#N)C(C)(C)C1	Tau fluor cs inconclusive, Tau ThT inhib 16µM
O=c1[nH][nH]c(C(F)(F)F)c1C=Nc1ccccc1Cl	none
C=CC(C1=CC(=O)C(OC)=CC1=O)c1ccc(O)cc1 (configuration not stated)	Tau fibril FP inconclusive, Tau fluor cs inconclusive, Tau ThT inhib 31.6µM
O=Nc1c(O)n(Cc2cccc(C(F)(F)F)c2)c2ccccc12	Tau ThT inhib inconclusive
CCOC(=O)C1=C(C)n2c(s/c(=C3\C(=O)Nc4ccccc43)c2=O)=NC1c1ccc(OC)cc1 (configuration not stated)	Tau fibril FP inconclusive, Tau fluor cs inconclusive, Tau ThT inhib 16µM
CCCc1nn2c(=O)cc(COC(=O)c3ccccc3NC(=O)C3CCCCC3)nc2s1	none
O=C(c1ccccc1)c1ccc2nc(-c3ccc(NC(=O)c4ccccc4Br)cc3)[nH]c2c1	Tau fibril FP inconclusive, Tau fluor cs inconclusive, Tau ThT inhib inconclusive
Cn1c(=O)oc2cc(S(=O)(=O)NC(Cc3ccccc3)C(=O)NCc3ccccc3Cl)ccc21 (configuration not stated)	none
Cc1ccccc1S(=O)(=O)NCc1ccc(N2CCN(C)CC2)cc1	none
Cc1[nH]n(C(N)=S)c(=O)c1N=Nc1cc(-c2ccc(Br)cc2)[nH]n1	Tau fluor cs inconclusive, Tau ThT inhib 2.24µM
CCc1cccc2cc3c(N)c(C(=O)Nc4ccc(S(=O)(=O)N5CCCC5)cc4)sc3nc12	Tau fibril FP inconclusive, Tau fluor cs inconclusive, Tau ThT inhib 5.62µM
Nc1ccc(N2CCN(c3ncc(C(F)(F)F)cc3Cl)CC2)c(C(F)(F)F)c1	Tau fibril FP inconclusive, Tau fluor cs 10µM[quencher], Tau ThT inhib 20µM
COc1ccc(C2NC3=C(CCC3)C3(C#N)C4(N=C(N)C23C#N)OCCO4)cc1 (configuration not stated)	Tau ThT inhib inconclusive
COC(=O)c1c(-c2cccs2)csc1NC(=O)c1ccc(C(C)(C)C)cc1	Tau fibril FP 22.4µM, Tau ThT inhib 25.1µM
COc1ccc2c(Cl)c(C(=O)N/N=C/c3c(C)[nH]c4ccccc34)sc2c1	Tau fluor cs 11µM[quencher], Tau ThT inhib 4.5µM
CCCN1C(=O)C2(c3ccccc31)c1c(oc3ccccc3c1=O)C(=O)N2CCO (configuration not stated)	TR SRC2 fluor cs 32µM[quencher]
Nc1ccc(Cc2ccc(N)c(O)c2)cc1O	Tau fibril FP inconclusive, Tau fluor cs inconclusive, Tau ThT inhib 14.1µM
COc1ccc2c3c1OC1C[C@@H](O)C=C[C@@]31CCN(C)C2 (some centres not stated)	none
O=C1C(=O)c2ccccc2C([O-])=C1[n+]1ccccc1	Tau ThT inhib inconclusive
COc1cc2c(cc1OC)CN(c1ccc([N+](=O)[O-])cc1Cl)CC2	Tau fluor cs inconclusive, Tau ThT inhib 7.1µM
COc1cc(/C=N/Nc2ccc3ccccc3c2)ccc1OC(=O)c1ccco1	Tau fluor cs 12.6µM[quencher], Tau ThT inhib 12.6µM
COc1cccc2cc(-c3ccnc(=S)[nH]3)oc12	Tau fibril FP inconclusive, Tau ThT inhib 28µM
CC1=Nc2ccccc2/C1=C/c1sc(=S)n(-c2cccc(C(=O)O)c2)c1O	Tau fluor cs inconclusive, Tau ThT inhib 3.55µM
CCC(CNc1cc(OC)cc2cccnc12)NC1CCCCC1 (configuration not stated)	TRb-SRC2 inh inconclusive, Tau ThT inhib inconclusive
O=[N+]([O-])c1ccc(-c2ccc(/C=N/c3c(-c4ccco4)nc4ccccn34)o2)cc1	Tau fluor cs inconclusive, Tau ThT inhib 2.82µM
CCOC(=O)N1CCc2c(sc3c2C(=O)NC(c2cc(OC)c(OC)c(OC)c2)N3)C1 (configuration not stated)	Tau ThT inhib 16µM
COc1ccc(C(=O)c2no[n+]([O-])c2C(=O)c2ccc(OC)cc2)cc1	Tau fibril FP inconclusive, Tau ThT inhib 18µM
COc1cc(N=Nc2ccccc2C(=O)O)ccc1O	Tau ThT inhib 7.08µM
CCc1cc2c3c(c1)C1(C(=O)N3C(C)(C)C=C2C)C(C#N)=C(N)Oc2[nH]c(=O)[nH]c(=O)c21 (configuration not stated)	Tau fibril FP inconclusive, Tau fluor cs inconclusive, Tau ThT inhib 14.1µM
CCOc1ccc(-c2cc(CCCC(=O)NCCc3cc(OC)c(OC)c(OC)c3)no2)cc1	Tau ThT inhib inconclusive
